From the supplement of paper PMC10849652
Targets with a hit are over-represented here; the source holds about 7,900 in all. About 0.6% of all pairs of compound and target were hits. Values without a mark were called inactive.

Tests used:
Test in all cases: log2 fold change, soluble protein after heating vs DMSO (PISA); higher = thermal stabilisation; K562 cells, 10 uM, 30 min; active = over 0.2 and 3.5 SD of the protein, either way, in both replicates (recomputed)
[1] = compound: NC(=O)Nc1cc(-c2cccc(F)c2)sc1C(=O)N[C@H]1CCCNC1
Method in brief: (§1)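 Thermal stability values are relative to control samples and come from duplicates. They are expressed as log2 fold changes. For measurement, K562 cells (2×10^6 cells/mL) received 10 μM compound for 30 min, and aliquots were heated for 3 min over 48°C-58°C, pooled, and extracted at 4°C in PBS with 0.5% NP-40. Soluble protein, the supernatant after 21,000xg for 90 min, was quantified by TMTpro 16plex LC-MS/MS with equalised channel sums.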

[2] = compound: NC(=O)c1cnc(N[C@@H]2CCCC[C@@H]2N)nc1Nc1cccc(-n2nccn2)c1
Method in brief: as §1

[3] = compound: NC1(c2ccc(-c3nc4ccn5c(=O)[nH]nc5c4cc3-c3ccccc3)cc2)CCC1
Method in brief: as §1

[4] = compound: NCC(=O)Nc1ccc(-n2nc(C(F)(F)F)cc2-c2ccc3c(ccc4ccccc43)c2)cc1
Method in brief: as §1

entinostat = compound: Nc1ccccc1NC(=O)c1ccc(CNC(=O)OCc2cccnc2)cc1 [entinostat]
Method in brief: as §1

vorinostat = compound: O=C(CCCCCCC(=O)Nc1ccccc1)NO [vorinostat]
Method in brief: as §1

citarinostat = compound: O=C(CCCCCCNC(=O)c1cnc(N(c2ccccc2)c2ccccc2Cl)nc1)NO [citarinostat]
Method in brief: as §1

silmitasertib = compound: O=C(O)c1ccc2c(c1)nc(Nc1cccc(Cl)c1)c1ccncc12 [silmitasertib]
Method in brief: as §1

[5] = compound: c1cc(OCCN2CCCCC2)cc(-c2n[nH]c3ccc(-c4nnc[nH]4)cc23)c1
Method in brief: as §1

entospletinib = compound: c1cn2cc(-c3ccc4cn[nH]c4c3)nc(Nc3ccc(N4CCOCC4)cc3)c2n1 [entospletinib]
Method in brief: as §1

[6] = compound: O=C1NC(=O)C(c2cnc3ccccn23)=C1c1cn2c3c(cc(F)cc13)CN(C(=O)N1CCCCC1)CC2
Method in brief: as §1

Chain of UniProt Q9NP58 (Q9NP58 whole entry, looked up): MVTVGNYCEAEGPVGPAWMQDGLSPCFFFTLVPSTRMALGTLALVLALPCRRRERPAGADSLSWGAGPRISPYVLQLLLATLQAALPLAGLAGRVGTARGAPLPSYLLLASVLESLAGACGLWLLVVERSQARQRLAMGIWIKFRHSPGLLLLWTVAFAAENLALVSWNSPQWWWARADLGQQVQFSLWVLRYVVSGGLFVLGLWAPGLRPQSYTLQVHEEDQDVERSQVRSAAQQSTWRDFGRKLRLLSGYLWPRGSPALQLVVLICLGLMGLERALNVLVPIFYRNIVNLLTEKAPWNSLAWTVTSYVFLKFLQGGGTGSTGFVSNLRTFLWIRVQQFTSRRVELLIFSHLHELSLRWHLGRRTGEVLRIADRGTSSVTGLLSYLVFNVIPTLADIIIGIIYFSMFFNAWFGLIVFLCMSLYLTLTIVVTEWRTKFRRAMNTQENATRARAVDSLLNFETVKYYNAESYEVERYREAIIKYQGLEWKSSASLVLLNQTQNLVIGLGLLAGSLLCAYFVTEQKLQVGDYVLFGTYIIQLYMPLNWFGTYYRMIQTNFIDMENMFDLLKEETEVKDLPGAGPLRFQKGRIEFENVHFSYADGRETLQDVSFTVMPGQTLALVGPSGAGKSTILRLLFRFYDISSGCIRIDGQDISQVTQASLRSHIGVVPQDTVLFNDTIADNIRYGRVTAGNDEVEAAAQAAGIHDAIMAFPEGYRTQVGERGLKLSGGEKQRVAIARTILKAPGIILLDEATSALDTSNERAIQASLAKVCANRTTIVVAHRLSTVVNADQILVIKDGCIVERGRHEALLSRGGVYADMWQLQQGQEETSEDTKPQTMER
Chain of UniProt Q9HC16 (Q9HC16 whole entry, looked up): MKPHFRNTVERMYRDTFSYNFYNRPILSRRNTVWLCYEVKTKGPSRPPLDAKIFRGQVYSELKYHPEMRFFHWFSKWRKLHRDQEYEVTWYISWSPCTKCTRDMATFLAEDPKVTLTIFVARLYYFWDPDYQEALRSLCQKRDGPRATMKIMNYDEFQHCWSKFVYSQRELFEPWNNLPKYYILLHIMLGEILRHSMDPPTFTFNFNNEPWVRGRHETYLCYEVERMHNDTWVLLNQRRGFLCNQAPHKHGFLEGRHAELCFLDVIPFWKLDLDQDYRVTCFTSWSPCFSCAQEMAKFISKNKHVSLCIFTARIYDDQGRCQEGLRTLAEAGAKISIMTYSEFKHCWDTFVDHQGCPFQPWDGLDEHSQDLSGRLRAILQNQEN
Chain of UniProt P98171 (P98171 whole entry, looked up): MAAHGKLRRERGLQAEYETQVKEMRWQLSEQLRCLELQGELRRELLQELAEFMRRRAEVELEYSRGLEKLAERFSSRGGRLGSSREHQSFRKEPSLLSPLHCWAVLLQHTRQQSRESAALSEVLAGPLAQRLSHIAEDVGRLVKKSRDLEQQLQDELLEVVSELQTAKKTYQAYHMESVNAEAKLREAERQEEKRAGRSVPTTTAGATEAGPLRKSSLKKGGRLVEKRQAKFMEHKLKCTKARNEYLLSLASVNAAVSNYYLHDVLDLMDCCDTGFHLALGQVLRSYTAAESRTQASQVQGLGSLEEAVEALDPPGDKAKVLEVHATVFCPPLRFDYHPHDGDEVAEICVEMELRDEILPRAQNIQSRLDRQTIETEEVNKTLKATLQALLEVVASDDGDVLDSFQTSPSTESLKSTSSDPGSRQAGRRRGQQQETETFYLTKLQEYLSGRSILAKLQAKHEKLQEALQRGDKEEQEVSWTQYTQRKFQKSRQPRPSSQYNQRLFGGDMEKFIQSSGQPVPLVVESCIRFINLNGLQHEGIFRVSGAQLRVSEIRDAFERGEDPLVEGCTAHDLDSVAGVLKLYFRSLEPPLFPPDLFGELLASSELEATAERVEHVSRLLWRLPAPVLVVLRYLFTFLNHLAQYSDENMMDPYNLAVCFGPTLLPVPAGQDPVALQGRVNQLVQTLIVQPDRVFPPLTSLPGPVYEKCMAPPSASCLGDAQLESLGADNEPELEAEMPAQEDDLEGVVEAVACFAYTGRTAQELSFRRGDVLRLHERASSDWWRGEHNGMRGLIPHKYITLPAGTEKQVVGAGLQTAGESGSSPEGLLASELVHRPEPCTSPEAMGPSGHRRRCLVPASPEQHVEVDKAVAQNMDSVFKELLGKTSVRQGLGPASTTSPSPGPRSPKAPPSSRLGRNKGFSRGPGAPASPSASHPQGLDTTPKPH
Chain of UniProt Q15059 (Q15059 whole entry, looked up): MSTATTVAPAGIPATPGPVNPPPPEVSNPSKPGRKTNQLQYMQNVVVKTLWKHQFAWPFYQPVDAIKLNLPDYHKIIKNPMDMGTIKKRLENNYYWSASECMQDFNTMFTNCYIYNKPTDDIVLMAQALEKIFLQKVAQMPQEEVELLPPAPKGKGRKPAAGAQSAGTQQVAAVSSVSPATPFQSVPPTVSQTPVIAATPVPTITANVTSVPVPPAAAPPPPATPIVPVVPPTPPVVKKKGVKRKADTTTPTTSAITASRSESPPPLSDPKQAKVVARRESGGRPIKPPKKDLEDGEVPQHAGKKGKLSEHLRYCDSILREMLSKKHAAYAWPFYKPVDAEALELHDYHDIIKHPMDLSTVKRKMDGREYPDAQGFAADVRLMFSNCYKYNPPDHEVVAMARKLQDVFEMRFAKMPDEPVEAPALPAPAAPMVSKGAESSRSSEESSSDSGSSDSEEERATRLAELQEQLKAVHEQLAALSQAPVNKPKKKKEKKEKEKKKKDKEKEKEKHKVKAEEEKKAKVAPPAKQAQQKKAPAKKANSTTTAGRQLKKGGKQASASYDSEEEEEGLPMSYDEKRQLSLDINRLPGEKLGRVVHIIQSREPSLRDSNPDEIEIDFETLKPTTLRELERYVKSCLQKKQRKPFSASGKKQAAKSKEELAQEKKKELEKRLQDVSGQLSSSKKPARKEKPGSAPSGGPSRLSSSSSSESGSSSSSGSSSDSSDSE
Chain of UniProt Q9Y4P1 (Q9Y4P1 whole entry, looked up): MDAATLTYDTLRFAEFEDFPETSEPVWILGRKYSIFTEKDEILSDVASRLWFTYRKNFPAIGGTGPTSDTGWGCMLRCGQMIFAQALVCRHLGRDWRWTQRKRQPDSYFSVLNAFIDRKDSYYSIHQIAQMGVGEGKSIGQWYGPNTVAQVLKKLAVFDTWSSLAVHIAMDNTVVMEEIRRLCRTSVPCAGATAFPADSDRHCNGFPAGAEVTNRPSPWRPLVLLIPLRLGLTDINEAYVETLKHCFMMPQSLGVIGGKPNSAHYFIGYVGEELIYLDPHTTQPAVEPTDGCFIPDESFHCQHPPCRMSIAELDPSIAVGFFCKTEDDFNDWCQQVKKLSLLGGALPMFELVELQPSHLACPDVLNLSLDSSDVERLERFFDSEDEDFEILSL
Chain of UniProt Q8N2F6 (Q8N2F6 whole entry, looked up): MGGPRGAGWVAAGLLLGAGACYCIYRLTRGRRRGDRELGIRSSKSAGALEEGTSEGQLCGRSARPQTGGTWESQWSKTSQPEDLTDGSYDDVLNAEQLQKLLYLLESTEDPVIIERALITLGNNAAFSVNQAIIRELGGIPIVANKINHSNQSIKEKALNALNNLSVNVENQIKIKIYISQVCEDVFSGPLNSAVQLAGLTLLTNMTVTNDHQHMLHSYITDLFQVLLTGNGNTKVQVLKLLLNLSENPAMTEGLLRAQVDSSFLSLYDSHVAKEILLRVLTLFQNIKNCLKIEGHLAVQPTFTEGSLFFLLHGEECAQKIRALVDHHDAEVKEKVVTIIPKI
Chain of UniProt Q9UQB8 (Q9UQB8 whole entry, looked up): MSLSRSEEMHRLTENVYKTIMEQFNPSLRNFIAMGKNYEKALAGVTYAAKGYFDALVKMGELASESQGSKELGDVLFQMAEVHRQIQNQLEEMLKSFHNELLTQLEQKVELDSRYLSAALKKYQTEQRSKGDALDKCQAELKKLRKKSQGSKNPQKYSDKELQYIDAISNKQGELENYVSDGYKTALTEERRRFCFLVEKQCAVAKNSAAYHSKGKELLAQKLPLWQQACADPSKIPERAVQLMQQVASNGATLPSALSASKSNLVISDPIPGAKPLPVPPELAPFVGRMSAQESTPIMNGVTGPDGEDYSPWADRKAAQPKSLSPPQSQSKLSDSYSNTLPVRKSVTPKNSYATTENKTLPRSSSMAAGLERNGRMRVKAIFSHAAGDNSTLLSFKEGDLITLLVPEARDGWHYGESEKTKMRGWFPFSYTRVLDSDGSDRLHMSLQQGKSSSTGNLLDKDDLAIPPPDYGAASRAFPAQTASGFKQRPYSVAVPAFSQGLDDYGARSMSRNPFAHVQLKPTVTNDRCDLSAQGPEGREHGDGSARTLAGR
Chain of UniProt Q6P6C2 (Q6P6C2 whole entry, looked up): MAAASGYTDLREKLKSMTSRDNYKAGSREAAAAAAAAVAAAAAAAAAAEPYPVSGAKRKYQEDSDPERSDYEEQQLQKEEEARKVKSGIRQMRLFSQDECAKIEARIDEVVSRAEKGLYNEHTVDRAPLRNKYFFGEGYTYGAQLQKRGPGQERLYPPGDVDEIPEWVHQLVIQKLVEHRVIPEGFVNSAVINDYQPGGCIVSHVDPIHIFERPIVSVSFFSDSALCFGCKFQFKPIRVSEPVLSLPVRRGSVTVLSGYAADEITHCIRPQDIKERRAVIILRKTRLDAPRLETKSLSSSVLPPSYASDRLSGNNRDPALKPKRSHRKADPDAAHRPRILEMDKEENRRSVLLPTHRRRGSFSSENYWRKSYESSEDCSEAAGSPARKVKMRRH
Chain of UniProt Q9NWX5 (Q9NWX5 whole entry, looked up): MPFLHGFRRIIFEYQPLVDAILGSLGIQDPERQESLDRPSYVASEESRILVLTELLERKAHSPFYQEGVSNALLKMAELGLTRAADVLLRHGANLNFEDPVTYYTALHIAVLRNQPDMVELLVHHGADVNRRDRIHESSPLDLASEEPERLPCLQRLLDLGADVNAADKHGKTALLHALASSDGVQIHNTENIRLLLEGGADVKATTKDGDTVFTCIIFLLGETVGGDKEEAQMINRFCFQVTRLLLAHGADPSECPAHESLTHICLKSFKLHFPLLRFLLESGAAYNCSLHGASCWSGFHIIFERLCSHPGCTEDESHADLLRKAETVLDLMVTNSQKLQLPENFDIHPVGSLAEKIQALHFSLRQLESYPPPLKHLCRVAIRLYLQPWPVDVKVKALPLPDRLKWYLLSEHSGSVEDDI

Target	log2 fold change [1]	log2 fold change [2]	log2 fold change [3]	log2 fold change [4]	log2 fold change (entinostat)	log2 fold change (vorinostat)	log2 fold change (citarinostat)	log2 fold change (silmitasertib)	log2 fold change [5]	log2 fold change (entospletinib)	log2 fold change [6]
ADAMTS5 (UniProt Q9UNA0)	0.026	-0.065	0.074	-0.071	-0.08	0.056	0.074	-0.064	0.051	-0.145	
ATP9B (UniProt O43861)	-0.58 (active)	-0.028	0.052	-0.029	-0.24	-0.044	0.135	0.071	-0.048	-0.134	0.029
ASH2L (UniProt Q9UBL3)	-0.025	-0.075	0.002	-0.074	0.025	0.013	0.044	0.08	-0.05	-0.02	-0.064
AP4S1 (UniProt Q9Y587)	-0.014	0.039	-0.11	0.019	0.062		0.054	-0.005	0.015	0.039	-0.092
AHSA1 (UniProt O95433)	-0.002	-0.005	-0.131	-0.043	0.022	0.013	0.026	0.019	-0.003	-0.017	-0.009
ANK2 (UniProt Q01484)	-0.146	-0.196	-0.183	-0.16	0.001	0.134	-0.104	-0.004	-0.019	0.016	
AP2A2 isoform 2 (UniProt O94973)	-0.155	0.052	-0.003	-0.013	0.002	0.034	-0.023	-0.016	-0.156	0.059	-0.113
ATP6V1F isoform 2 (UniProt Q16864)	0.175	0.221	-0.078	0.143	0.087	-0.092	0.026	-0.042	0.026	0.027	-0.073
ABCC5 (UniProt O15440)	0.016	0.088	-0.038	-0.005	-0.017	0.001	0.114	0.008	0.12	0.028	-0.082
ARF4 (UniProt P18085)	-0.011	0.025	-0.082	-0.06	-0.002	-0.024	0.041	-0.017	-0.004	-0.088	-0.069
BDH2 (UniProt Q9BUT1)	-0.091	-0.086	-0.042	0.009	0.025	-0.03		0.076			
ARHGAP4 isoform 2 (UniProt P98171)	0.197	-0.079	0.021	-0.036	0.081		0.047	-0.043	-0.097	0.003	
AP2M1 (UniProt C9JTK4)	-0.07	-0.149	-0.111	-0.261	0.043		-0.132	0.116	0.024	0.047	-0.267
ATF7 isoform 6 (UniProt P17544)	-0.113	0.138	-0.123	0.268	-0.045			0.067			-0.044
BRD3 (UniProt Q15059)	0.008	-0.026	0.017	0.119	-0.123	-0.663 (active)	-0.567 (active)	0.061	-0.002	0.033	
AFG1L (UniProt Q8WV93)	-0.021	0.008	0.019	-0.178	0.095		-0.004	0.009	-0.057	-0.029	-0.009
ARMC8 (UniProt Q8IUR7)	-0.044	0.017	-0.087	0.002	-0.031	-0.031	0.057	0.058	-0.028	-0.011	0.026
BRK1 isoform 2 (UniProt Q8WUW1)	-0.071	0.033	-0.019	0.065	0.079	-0.06	0.031	-0.063	-0.078	0.047	-0.16
APOBEC3G (UniProt Q9HC16)	0.046	0.149	0.061	-0.027	0.026		0.125	0.116	-0.013	0.126	0.202
ABCB6 (UniProt Q9NP58)	0.005	-0.111	-0.456 (active)	-0.015	-0.011	0.044	0.063	0.018	-0.021	0.026	-0.047
AIP (UniProt O00170)	-0.004	0.011	-0.128	0.018	0.084	0.076	0.105	0.038	0.036	-0.031	0.031
ARMC10 (UniProt Q8N2F6)	-0.039	0.003	0.005	0.028	0.005	0.056	0.096	0.054	-0.062	-0.001	-0.039
APH1A (UniProt Q96BI3)	-0.048	-0.201	-0.075	0.303 (active)	0.014	-0.024	0.055	0.006	0.085	-0.084	
BAIAP2 (UniProt Q9UQB8)	-0.229 (active)	-0.083	-0.086	-0.014	0.019	0.082	0.031	-0.016	-0.034	-0.012	0.04
ACOX3 (UniProt O15254)	-0.084	0.004	-0.09	0.16	0.071		0.287	-0.302	-0.016	0.056	-0.022
ALKBH5 (UniProt Q6P6C2)	0.031	-0.021	0.102	0.052	-0.076	0.18	0.109	0.033	0.042	-0.03	0.076
ABHD17A isoform 2 (UniProt Q96GS6)	0.036	-0.119	-0.049	-0.078	-0.104	-0.04	0.036	-0.02	0.051	-0.076	0.01
ALDH6A1 (UniProt Q02252)	-0.02	0.034	-0.045	-0.116	-0.052	0.021	0.062	0.048	-0.043	-0.028	-0.072
ASB6 (UniProt Q9NWX5)	0.076	0.161	-0.216	-0.032	-0.12	-0.075	0.106	-0.006	0.07	-0.065	0.059
ATG4B isoform 2 (UniProt Q9Y4P1)	0.08	-0.104	-0.401	-0.151	0.154	0.268	0.005	0.003	-0.023	0.11	-0.093
